# Experimental data taken from the supplement of paper PMC10338343.
# ± gives the standard deviation.
# Legend:
# [1] = tested on: MILI (PIWIL2) piRISC loaded with L1MC piRNA (26 nt); assay: pre-steady-state target cleavage rate (min^-1); guide: L1MC piRNA 5'p-UAACUAAAUACUAUGCAAGCUGUAGG; higher = faster piRNA-guided slicing of the target
# Outline: (§1)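 Using HEPES–potassium acetate buffer at 33 °C, 1 nM active affinity-purified piRISC with a single synthetic guide was mixed with 0.1 nM transcribed, DNA-blocked target RNA library for 0–8 or 0–960 min, with or without 500 nM GTSF1 partner protein. Uncleaved targets were sequenced and normalised to depth and to weakly complementary targets, and three trials were pooled with k3 capped at 0.0001 min^-1. A burst-and-steady-state fit gave the pre-steady-state cleavage rate.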
# [2] = tested on: EfPiwi piRISC loaded with L1MC piRNA (26 nt); assay: pre-steady-state target cleavage rate (min^-1); auxiliary factor: 500 nM Ephydatia muelleri Gtsf1; guide: L1MC piRNA 5'p-UAACUAAAUACUAUGCAAGCUGUAGG; MIWI and MILI are mouse PIWI proteins and EfPiwi is from a freshwater sponge; tags in brackets are library labels; higher = faster piRNA-guided slicing of the target
# Outline: as §1
# [3] = auxiliary factor: 500 nM mouse GTSF1
# [4] = auxiliary factor: none (no GTSF1)
Sequence,"pre-steady-state target cleavage rate [1, 3]","pre-steady-state target cleavage rate [1, 4]",pre-steady-state target cleavage rate [2]
UCCUGCUACAGCUUGCAAAGUAUUUAGUAA,0.121 ± 0.021,0.00272 ± 0.0025,0.00434 ± 0.0016
UCCUCCUAAAGCUUGCAUAGUAUUUAGUUA,0.157 ± 0.019,0.00372 ± 0.0021,0.00604 ± 0.0023
UCCUGGAAGAGCAUGCAUAGUAUUUAGUUA,0.196 ± 0.015,0.00911 ± 0.0029,0.0132 ± 0.004
UCCUGGAUCAGCUUGGAUAGUAUUUAGUAA,0.166 ± 0.019,0.00324 ± 0.0026,0.00463 ± 0.0023
UCCUGCUACAGCUUGCUUAGUUUUUAGUUA,0.0712 ± 0.011,0.00366 ± 0.0015,0.0055 ± 0.0019
UCCUGGUACACCUUGCAUAGUAAUUAGUUA,0.491 ± 0.14,0.00374 ± 0.0032,0.00464 ± 0.0027
UCCUGGAUCAGGUUGCAUUGUAUUUAGUUA,0.115 ± 0.0091,0.00671 ± 0.0024,0.00567 ± 0.0021
UCCUGGAACAGCUUGCAUAGUAUUUAGGUUA,0.23 ± 0.041,0.00413 ± 0.0032,0.00305 ± 0.0027
UCCUGGAACAGGAUGCAUAGUAUUUAGUAA,0.221 ± 0.021,0.00369 ± 0.0022,0.0055 ± 0.0028
UCCUGGAUGAGGAUGCAUAGUAUUUAGUUA,0.103 ± 0.017,0.00665 ± 0.0021,0.00336 ± 0.0024
UCCUGGUAGAGCUUGCAUAGUAAUUAGUUA,0.177 ± 0.021,0.00729 ± 0.0024,0.00406 ± 0.0024
UCCUGGUAUCAGCUUGCAUAGUAUUUAGUUA,0.252 ± 0.026,0.0221 ± 0.0059,0.0704 ± 0.018
UCCUGCUUCAGCUUGCAUAGUAUUAAGUUA,0.13 ± 0.02,0.00279 ± 0.0026,0.00492 ± 0.0016
UCCUGCUACAGCUUGCAUAGUAUUUAGUUU [g2:g25:cont:t1U],0.315 ± 0.022,0.0127 ± 0.0035,0.158 ± 0.042
UCCUGGUACUGCUAGCAUAGUAUUUAGUUA,0.174 ± 0.02,0.0113 ± 0.003,0.00467 ± 0.0022
UCCUCCUACAGCAUGCAUAGUAUUUAGUAA,0.231 ± 0.019,0.00366 ± 0.0021,0.00521 ± 0.0023
UCCUGGAUCAGCUAGGAUAGUAUUUAGUUA,0.178 ± 0.013,0.00609 ± 0.0017,0.00257 ± 0.002
UCCUGGUAGAGCUUGCAUUGUAUUUAGUUA,0.18 ± 0.015,0.00645 ± 0.0026,0.00786 ± 0.0033
UCCUGCUACAGCUUGCAUAGUAUUUGGUUA,0.27 ± 0.029,0.00697 ± 0.0023,0.00556 ± 0.0012
UCCUCGUACAGCUUGCAUACUAUUUAGUUA,0.0786 ± 0.011,0.00274 ± 0.0022,0.0224 ± 0.0069
UCCUCCUUCAGCAUGCAUAGUAUUUAGUUA,0.265 ± 0.017,0.00701 ± 0.0018,0.0621 ± 0.018
UCCUGCUACAGCUUGCAAAGUAUUUUGUUA,0.139 ± 0.026,0.00325 ± 0.0025,0.00625 ± 0.0028
UCCUGGAUCAGCAUGCAUACUAUUUAGUUA,0.0724 ± 0.0079,0.00491 ± 0.0019,0.00409 ± 0.0018
UCCUGGUACAGCUUACAUAGUAUUUAGUUA,0.213 ± 0.02,0.00894 ± 0.0027,0.0283 ± 0.0076
UCCUGGAACAGGAAGCAUAGUAUUUAGUUA,0.199 ± 0.016,0.00491 ± 0.0024,0.00471 ± 0.002
UCCUGGAUGUGCGUGCAUAGUAUUUAGUUA,0.107 ± 0.012,0.0107 ± 0.0032,0.00405 ± 0.0027

Sequence,"pre-steady-state target cleavage rate [1, 3]","pre-steady-state target cleavage rate [1, 4]",pre-steady-state target cleavage rate [2]
UCCUCGUACAGCAUGCAUAGUAUUUAGUUA,0.262 ± 0.015,0.0102 ± 0.0022,0.0515 ± 0.013
UCCUGGUACAGCUUGCAUAGUAAUUUAGUUA,0.186 ± 0.025,0.0129 ± 0.0045,0.00647 ± 0.0026
UCCUGGUACAGCGUGCAUAGUAUUUAGUUA,0.225 ± 0.031,0.00988 ± 0.0044,0.0121 ± 0.004
UCCUGGAUGAGCUUGCUUAGUAAUUAGUUA,0.191 ± 0.019,0.00839 ± 0.0025,0.00425 ± 0.0027
UCCUGGAUCAGCUUGCAUAGUAAUUAGUAA,0.0974 ± 0.021,0.00485 ± 0.0021,0.00487 ± 0.0027
UCCUCCUACAGCAUUGCAUAGUAUUUAGUUA,0.228 ± 0.014,0.00746 ± 0.0025,0.0213 ± 0.0068
UCCUGGAUCAGCUUGCAUAGUAUAAAGUUA,0.171 ± 0.018,0.00561 ± 0.0029,0.00752 ± 0.0027
UCCUCCUUCAGCUUGCAAAGUAUUUAGUUA,0.162 ± 0.015,0.00632 ± 0.0021,0.0828 ± 0.021
UCCUGCAACAGGUUGCAUAGUAUUUAGUUA,0.248 ± 0.022,0.00771 ± 0.0033,0.018 ± 0.0035
UCCUGGUACAGCUUGCAUAGUAUGUUAGUUA,0.184 ± 0.03,0.00462 ± 0.0027,0.00488 ± 0.0028
UCCUGGAUCAGCUUGCAUAGUAUUUACGUUA,0.243 ± 0.027,0.00431 ± 0.0028,0.0133 ± 0.0044
UCCUGGUACAGCUUGCAAAGUAUUAAGUUA,0.0919 ± 0.018,0.00406 ± 0.0027,0.00292 ± 0.0026
UCCUCCUACAGCUUGCACAGUAUUUAGUUA,0.19 ± 0.017,0.00767 ± 0.0021,0.0475 ± 0.013
UCCUGCUACAGCUUGCUUAGUAUUUAGUUA,0.248 ± 0.013,0.00684 ± 0.0021,0.0201 ± 0.0068
UCCUGGAUCAGCUUGCAAAGUAUUAAGUUA,0.119 ± 0.011,0.00698 ± 0.0025,0.00373 ± 0.0026
UCCUGGAUCUGCUUGGAUAGUAUUUAGUUA,0.165 ± 0.019,0.0102 ± 0.0026,0.0089 ± 0.0032
UCCUGCUACAGCAUGCAUAGUAUUUAGUAA,0.277 ± 0.03,0.00478 ± 0.0028,0.00673 ± 0.0029
UCCUGGAUGUCCUUGCAUAGUAUUUAGUAA,0.117 ± 0.019,0.00376 ± 0.0019,0.00321 ± 0.0025
UCCUGCUACAGCUUGCAUAGUAAUUUAGUUA,0.233 ± 0.023,0.00525 ± 0.0024,0.00515 ± 0.0024
UCCUGCUACAGCUUGCAUUGUAAUUAGUUA,0.201 ± 0.024,0.00494 ± 0.0018,0.00519 ± 0.0025
UCCUGCUACAGCUUGCAUAGUAUUCAGUUA,0.244 ± 0.038,0.00294 ± 0.0021,0.00508 ± 0.0017
UCCUGGAUCAGCUUGCAUAGUAUUUAUUUA,0.0819 ± 0.017,0.00658 ± 0.0024,0.00293 ± 0.0028
UCCUGGAUGUGGAUGCAUAGUAUUUAGUUA,0.092 ± 0.012,0.00877 ± 0.0027,0.00943 ± 0.0037
UCCUCCUACAGCAUGCAUACUAUUUAGUUA,0.0758 ± 0.011,0.00328 ± 0.0022,0.00724 ± 0.0028
UCCUGGUAGAGCUUGCAAAGUAUUUAGUUA,0.109 ± 0.0077,0.00935 ± 0.0029,0.0322 ± 0.0099
